Data on one molecule can be found in PubChem BioAssay AID2284099 (EPA ToxCast).

Structures are written as SMILES. The source made the active and inactive calls. The calls were made as follows: active = hit-call score of the fitted dose curve at least 0.9, where 1 is the maximum; inactive = score below 0.9.

human JAK2 Tyrosine Kinase, JAK2 (gene 3717), sequence (O60674 whole entry, looked up): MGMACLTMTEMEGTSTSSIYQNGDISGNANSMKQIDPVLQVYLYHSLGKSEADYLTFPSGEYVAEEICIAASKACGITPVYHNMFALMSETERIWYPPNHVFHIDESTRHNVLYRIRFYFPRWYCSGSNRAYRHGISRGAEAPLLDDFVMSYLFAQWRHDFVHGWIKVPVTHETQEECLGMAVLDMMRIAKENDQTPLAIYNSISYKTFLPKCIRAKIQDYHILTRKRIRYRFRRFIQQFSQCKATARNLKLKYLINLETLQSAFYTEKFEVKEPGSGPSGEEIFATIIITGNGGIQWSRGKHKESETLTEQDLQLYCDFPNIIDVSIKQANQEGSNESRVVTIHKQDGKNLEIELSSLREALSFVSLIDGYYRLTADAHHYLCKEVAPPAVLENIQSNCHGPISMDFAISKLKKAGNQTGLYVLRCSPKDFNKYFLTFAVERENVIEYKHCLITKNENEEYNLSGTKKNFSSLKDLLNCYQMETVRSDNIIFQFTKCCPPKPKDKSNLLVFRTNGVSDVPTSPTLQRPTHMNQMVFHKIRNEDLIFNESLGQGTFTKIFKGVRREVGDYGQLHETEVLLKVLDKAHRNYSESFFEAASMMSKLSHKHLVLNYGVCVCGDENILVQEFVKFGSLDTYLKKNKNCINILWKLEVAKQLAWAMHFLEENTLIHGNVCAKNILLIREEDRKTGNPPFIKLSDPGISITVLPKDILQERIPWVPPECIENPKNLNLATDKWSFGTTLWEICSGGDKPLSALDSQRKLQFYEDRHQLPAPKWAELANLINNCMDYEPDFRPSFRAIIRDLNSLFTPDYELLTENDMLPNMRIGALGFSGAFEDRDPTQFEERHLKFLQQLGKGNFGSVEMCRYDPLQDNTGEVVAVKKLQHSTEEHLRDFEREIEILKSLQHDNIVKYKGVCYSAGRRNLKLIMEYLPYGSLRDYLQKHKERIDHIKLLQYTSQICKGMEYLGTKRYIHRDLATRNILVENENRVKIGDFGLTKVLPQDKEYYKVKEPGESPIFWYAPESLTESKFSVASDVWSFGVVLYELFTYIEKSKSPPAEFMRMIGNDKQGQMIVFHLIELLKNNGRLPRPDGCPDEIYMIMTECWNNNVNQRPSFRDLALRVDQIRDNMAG

The assay deals with human JAK2 Tyrosine Kinase, JAK2 (gene 3717) (UniProt O60674). Description: ERF_FR_ENZ_hJAK2: Eurofins (ERF) Enzymatic Radiometric [Km ATP] KinaseProfiler LeadHunter Assay for human JAK2 Tyrosine Kinase. On the procedure:
ERF_FR_ENZ_hJAK2 is a biochemical, single-readout assay that uses extracted gene-proteins in a cell-free assay. Measurements were taken 1 hour after chemical dosing in a 96-well plate. See JAK2 Human TK Kinase Enzymatic LANCE Assay [Km ATP], Cerep.ERF_FR_ENZ_hJAK2 is an assay component calculated from the ERF_FR_ENZ_hJAK2 assay. It is designed to measure enzyme activity using a type of enzyme reporter as detected by fluorescence intensity with LANCE technology.Data from the assay component ERF_FR_ENZ_hJAK2 was analyzed at the assay endpoint, ERF_FR_ENZ_hJAK2, in the positive analysis fitting direction relative to DMSO as the negative control and baseline of activity. Using a type of enzyme reporter, loss-of-signal activity can be used to understand changes in enzymatic activity as they relate to gene JAK2. To generalize the intended target to other relatable targets, this assay endpoint is annotated to the kinase intended target family, where the subfamily is non-receptor tyrosine kinase.
JAK2 (h) is incubated with 8 mM MOPS pH 7.0, 0.2 mM EDTA, 100 uM […], 10 mM MgAcetate and [gamma-33P]-ATP (specific activity and concentration as required). The reaction is initiated by the addition of the Mg/ATP mix. After incubation for 40 minutes at room temperature, the reaction is stopped by the addition of phosphoric acid to a concentration of 0.5%. […]
On to `O=C(/C=C/c1ccc(O)cc1)CC(=O)/C=C/c1ccc(O)cc1`, for which the concentration at half-maximal activity (AC50) is 2.51 µM (active).
